Measured values reported in PubChem BioAssay AID463173 (ICCB-Longwood Screening Facility, Harvard Medical School, 2010).
The campaign covered roughly 52,000 compounds. About 1,700 (3.3%) were called active. The entries come from a sample that favours actives as a whole. Values without a mark were called inactive. Cut-off read from the data, not from the text of the source: active = survival mostly below about 52% (no sharp cut-off); inactive = mostly above about 56%.

System: Wild type
Experiment: growth inhibition of S. aureus wild type versus tarO mutant, primary screen, teichoic acid synthesis inhibitors, RN4220, OD600 (AID 463173)
Settings: S. aureus RN4220 wild type/DeltatarO growth, OD600, 18 h, stronger effect = lower value, screened at 18.75 µg/mL (by protocol)

SMILES | survival
Cc1ccc2nc(-c3ccccc3F)c(Nc3ccc(Cl)cc3)n2c1 | 11% (active)
CCOc1ccc(C2C(=O)N(C3CCCCC3)CC(=O)N2CCc2ccccc2)cc1OC (stereo unspecified) | 117%
CCc1nn2c(-c3ccco3)ccnc2c1-c1ccccc1 | 89%
CCOC(=O)C1CCCN(C(=O)c2[nH]c3ccccc3c2Sc2ccc(Cl)cc2)C1 (stereo unspecified) | 75%
CCN(CC(O)COc1ccc(OCC(O)CN(CC)C2CCCCC2)cc1)C1CCCCC1 (stereo unspecified) | 109%
COc1cc2[nH]c(=O)n(CCCC(=O)NCc3ccc(Cl)cc3)c(=O)c2cc1OC | 90%
COCCn1ccc2c(OCC(=O)Nc3cccc(OC)c3)cccc2c1=O | 90%
CC(C)Oc1ccc(CNC(=O)c2ccccc2NC(=O)c2nsc3ccccc23)cc1 | 124%
COc1ccccc1Cc1nc2ccccc2nc1SCC(=O)N1CCc2ccccc21 | 49%
O=C(CSc1nnc(-c2ccccc2)o1)N1CCCc2ccccc21 | 68%
COc1ccc(N2CCN(c3nc(-c4ccccc4F)nc4ccccc34)CC2)cc1 | 92%
Nc1nn(-c2ccccc2)nc1C(=O)OCc1ccccc1 | 85%
CSc1ncc(C(=O)N2CCN(c3cccc(Cl)c3)CC2)c(C)n1 | -3% (active)
CCOC(=O)C1(CC)C(=O)OC(C(=O)NC2CCCCC2)C1C (stereo unspecified) | 112%
CCCCC1CCC(C(=O)N2CC(=O)Nc3ccc(F)cc3C2c2ccc(F)cc2)CC1 (stereo unspecified) | 77%
COc1ccccc1CCNC(=O)C(C)Sc1nc(-c2ccccc2)cc(C(F)(F)F)n1 (stereo unspecified) | 53%
CCOC(=O)c1c(NC(=O)c2ccc(OC)c(OC)c2)sc2c1CCCCC2 | 69%
CCc1noc(-c2ccc(N3CCC(C)CC3)c([N+](=O)[O-])c2)n1 | 93%
CC1CCc2onc(C(=O)N3CCN(c4cccc(C(F)(F)F)c4)CC3)c2C1 (stereo unspecified) | 10% (active)
COc1cccc(/C=N/NC(=O)c2cccc(C)c2)c1O | 1% (active)
COc1c(C)cccc1C(=O)Nc1ccc(Cl)c(-c2nc3cc(C)ccc3o2)c1 | -6% (active)
O=C(c1cc2c(Cl)nc3ccccc3c2s1)N1CCCCC1 | 58%
CCc1ccc(-c2cc(C)no2)cc1S(=O)(=O)Nc1ccc(Cl)cc1 | 74%
O=C(CC(c1cccs1)N1Cc2ccccc2C1=O)Nc1ccc(Cl)cc1 (stereo unspecified) | 129%

SMILES | survival
O=C(NCc1ccccc1Cl)c1ccc(Cn2c(SCc3ccccc3)nc3cccnc32)cc1 | 68%
Cc1nc2nc(SCC(=O)NCc3ccccc3)nn2c(C)c1Cc1ccccc1Cl | 128%
CSc1ncc(C(=O)NCc2ccc(C)cc2)c(-c2ccccc2)n1 | -2% (active)
CCn1ccc2cc(S(=O)(=O)N3CCCN(C(=O)Nc4ccc(C)cc4Cl)CC3)ccc21 | 63%
Cc1ccc(CCNC(=O)c2nn(C)c3c2CSc2ccccc2-3)cc1 | 90%
CC(=O)NC1Sc2ccccc2N=C1c1ccccc1 (stereo unspecified) | 112%
CCCCCC(=O)N1c2ccccc2C(C)(c2ccccc2)CC1(C)C (stereo unspecified) | -2% (active)
Cc1cc(=O)n(Cc2ccccc2)c2c1c(C)nn2-c1ccccc1 | 72%
COc1cccc(CNC(=O)Cc2c(C(=O)O)c(C)cn2C)c1 | 0% (active)
CCCCNc1cc(N2CCN(C3CCCCC3)CC2)c2noc3c2c1C(=O)c1ccccc1-3 | -1% (active)
NC(=O)c1c(NC(=O)c2noc3c2CCCC3)sc2c1CCCC2 | 73%
O=C(NCc1ccccc1Cl)c1cc(=O)[nH]c2ccc(S(=O)(=O)N3CCCCC3)cc12 | 83%
CCS(=O)(=O)c1ncc(Cl)c(C(=O)Nc2ccccc2)n1 | 70%
O=C(COc1ccccc1)NCc1ccc2c(c1)CCN2C(=O)c1ccc(Cl)cc1 | 82%
COc1ccc(CNC(=O)c2ccc(-c3nc(CSc4ccc(C)cc4)c(C)o3)cc2)cc1OC | -3% (active)
CCn1nc(-c2ccccc2)c(-c2ccccc2)c(C(=O)Nc2ccc(NC(C)=O)cc2)c1=O | 88%
CCN1CCN(C(=O)Cn2ncc3c4ccccc4n(Cc4c(C)cc(C)cc4C)c3c2=O)CC1 | 126%
O=C(Nc1ccc2[nH]c(=O)c(=O)[nH]c2c1)c1cccc(F)c1 | 140%
CCCN(CCC)CCCNC(=O)c1cc2c(-c3ccc(Cl)cc3)nn(C)c2s1 | 95%
Cc1cc(C)cc(N2C(=O)N(CC(=O)c3ccc(Br)cc3)c3ccccc3S2(=O)=O)c1 | 84%
Cc1ccc(NC(=O)N2CCN(c3cc(-c4noc(C)n4)ccc3C)CC2)c(F)c1 | -6% (active)
CC(C)N(C(=O)Cn1cc(S(=O)(=O)Cc2ccc(Br)cc2)c2ccccc21)C(C)C | 80%
COc1ccc2cc3cc(C(=O)NCc4ccccc4OC)oc3nc2c1 | 80%
CCn1c(CCNC(=O)C2CCCO2)nnc1SC (stereo unspecified) | 94%

SMILES | survival
CCOC(=O)c1c(NC(=O)c2cc3nc(-c4ccccc4)cc(C(F)(F)F)n3n2)sc2c1CCC(C)C2 (stereo unspecified) | 65%
COc1ccc(CCNC(=O)c2ccc3c(c2)nc2n3CCOC2)cc1OC | -4% (active)
CCn1c2ccccc2c2cc(CN3CCN(Cc4ccco4)CC3)ccc21 | 104%
N#Cc1c(N2CCOCC2)nc(N2CCOCC2)c2c1CCN(Cc1ccccc1)C2 | 112%
CCCCS(=O)(=O)c1oc(-c2cccs2)nc1S(=O)(=O)c1ccccc1 | 0% (active)
Cc1cc2c(cc1S(=O)(=O)N(C)CC(=O)Nc1ccc(C#N)cc1)OCC(=O)N2 | 64%
COc1ccc(C(C)=O)cc1CSc1nc(NCCc2ccccc2)c2ccccc2n1 | 47%
COc1ccc(O)c(-c2cn[nH]c2-c2cccs2)c1 | 105%
COc1cc(OC)cc(C(=O)Nc2ccc(S(=O)(=O)N3CCCCC3c3cccnc3)cc2)c1 (stereo unspecified) | 71%
CCOc1ccc(-c2cn3c(n2)sc2cc(C(=O)NCCCN4CCCCCC4)ccc23)cc1 | -1% (active)
c1ccc(C(c2ccccc2)N2CCN(Cc3nnnn3Cc3ccc4c(c3)OCO4)CC2)cc1 | 105%
CCCCN(CC)C(=O)CSc1nc2n[nH]c(C)c2c(=N)n1-c1cccc(Cl)c1 | -1% (active)
COc1ccc(C(=O)n2nc(-c3ccc(Cl)cc3)nc2NCc2ccco2)cc1 | 99%
Cc1cc(C)n(C(=O)CCCC(=O)O)n1 | 96%
O=S(=O)(Nc1ccccc1C(F)(F)F)c1ccc(N2CCCCS2(=O)=O)cc1 | 136%
CCc1ccccc1NC(=O)Cn1c(SCc2ccc(F)cc2)nc2ccncc21 | 48%
CCCSc1nnc2c(n1)OC(c1ccc(Br)s1)Nc1ccccc1-2 (stereo unspecified) | 88%
CCn1c(CC(=O)Nc2ccccc2)n[nH]c1=S | 107%
CCc1ccccc1N1CC(c2nc3ccccc3n2CCCOc2ccc(Cl)cc2)CC1=O (stereo unspecified) | 29%
COc1ccccc1OCCn1cc(C(=O)c2cccs2)c2ccccc21 | 102%
COc1cc(-c2nc(-c3ccc4c(c3)[nH]c(=O)n4C)no2)cc(OC)c1OC | 83%
Cc1ccc(Cn2cnc3nc4c(cc3c2=O)CC(C)CC4)cc1 (stereo unspecified) | -3% (active)
O=[N+]([O-])c1ccc(S(=O)(=O)N2CCn3cccc3C2c2ccccc2F)cc1 (stereo unspecified) | 132%
CCOC(=O)c1ccccc1NC(=O)c1ccco1 | 121%

SMILES | survival
CCOC(=O)CSc1nc2sc3c(c2c(=O)n1Cc1ccccc1)CC(C)CC3 (stereo unspecified) | 68%
COCCCNC(=O)C1CCCN(C(=O)c2cnn(-c3ccc(F)cc3)c2-n2cccc2)C1 (stereo unspecified) | 128%
O=C(NCCO)c1ccc2[nH]c3c(c2c1)CCCC3 | 102%
CC(=O)Nc1ccc(S(=O)(=O)NCCc2cn3ccsc3n2)cc1 | 72%
COC(=O)c1ccc(NC(=O)Cc2coc3cc(C)ccc23)cc1 | 106%
Cc1ccc(SCC(=O)Nc2ccc3oc(-c4cccc(C)c4)nc3c2)cc1 | 96%
O=C(NCCc1ccccc1)C1CCN(c2ncnc3c2nc2n3CCCCC2)CC1 | -4% (active)
CC1(C)OC(c2ccccc2)CC1=O (stereo unspecified) | 98%
CCOc1ccc(/C=C/C(=O)Nc2sc3c(c2C(=O)OC)C(C(=O)OC)CC3)cc1 (stereo unspecified) | 75%
Cc1ccc(S(=O)(=O)N2CCCc3cc(NC(=O)c4ccc(C(F)(F)F)cc4)ccc32)cc1 | 110%
COc1ccc(-n2cc(-c3ccccc3)nc2SCC(=O)Nc2ccccc2)cc1Cl | 71%
CCc1ccc(C(=O)CC2(O)C(=O)N(C(C)C)c3ccccc32)cc1 (stereo unspecified) | 111%
O=C(Nc1ccc(Br)cc1)Nc1nc2c(s1)CCCCCC2 | 82%
Cc1ccc(Cl)cc1N1CCN(C(=O)c2cn(CC(C)C)c(=O)c3c2c2ccccc2n3C)CC1 | 87%
CCNC(=O)c1c(NC(=O)c2cc(=O)c3ccc(C)c(C)c3o2)sc2c1CCCC2 | 85%
Clc1ccc(CCNC(c2cccc(Cl)c2)c2nnc(-c3ccccc3)o2)cc1 (stereo unspecified) | 5% (active)
Cc1ccc(CNC(=O)C2CCN(S(=O)(=O)N3CCC(C)CC3)CC2)cc1 | 77%
Cc1cccc(NC(c2ccccc2C)c2ccc3ccc(C)nc3c2O)n1 (stereo unspecified) | -3% (active)
Cc1cccc(OCCCCn2c(C3CC(=O)N(c4ccccc4Cl)C3)nc3ccccc32)c1 (stereo unspecified) | 17% (active)
O=C(NCCc1nc2ccccc2n1CCCOc1ccc(Cl)cc1)C1CCCCC1 | 10% (active)
COc1ccc2cc(CNc3ccc(C)cc3)c(=O)n(CC(=O)Nc3cccc(Cl)c3C)c2c1 | 73%
CCOc1ccc(C(=O)/C=C/c2cn(CC(O)CN3CCc4ccccc43)c3ccccc23)cc1 (stereo unspecified) | 69%
CCn1c(=O)cc(OCC(=O)N(C)c2ccc(OC)cc2)c2ccccc21 | 78%
Cc1ccc(CNC(=O)C(CC(C)C)N2Cc3ccccc3C2=O)cc1 (stereo unspecified) | 136%
